# From publication PMC5540273 (PLoS ONE, 2017)
# Tests used:
# Settings in all cases: concentration: 1 μM, replicates: in singlicate; n = 1
# [1] = test system: CAMK1B
# [2] = test system: CAMK1D
# [3] = test system: CAMK1G
# [4] = test system: CAMK1
# [5] = test system: CAMK2A
# [6] = test system: CAMK2B
# [7] = test system: CAMK2D
# [8] = test system: CAMK2G
# [9] = test system: CAMK4
# [10] = test system: CAMKK1
# [11] = test system: CAMKK2
# [12] = test system: CASK
# [13] = test system: T1, CDC2L1
# T1 construct: gene CDK11B
# [14] = test system: CDC2L2
# [15] = test system: T2, CDC2L5
# T2 construct: gene CDK13
# [16] = test system: T3, CDK11
# T3 construct: gene CDK19
# [17] = test system: CDK2
# [18] = test system: CDK3
# [19] = test system: CDK4-cyclinD1
# [20] = test system: CDK4-cyclinD3
# 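Also: KINOMEscan kinase panel screen.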
Compound,%Inh [1] [%],%Inh [2] [%],%Inh [3] [%],%Inh [4] [%],%Inh [5] [%],%Inh [6] [%],%Inh [7] [%],%Inh [8] [%],%Inh [9] [%],%Inh [10] [%],%Inh [11] [%],%Inh [12] [%],%Inh [13] [%],%Inh [14] [%],%Inh [15] [%],%Inh [16] [%],%Inh [17] [%],%Inh [18] [%],%Inh [19] [%],%Inh [20] [%]
Cc1csc(-c2nc(Nc3ccncc3)c3ccccc3n2)n1 [GW869640],9,0,14,5,10,2,17,25,0,26,23,26,0,5,8,7,7,9,11,1
CC(C)(C)c1ccc(C(=O)Nc2cn3cc(-c4cccnc4)ccc3n2)cc1,24,38,12,4,6,7,24,10,0,21,18,0,11,17,0,9,3,10,29,0
NC(=O)c1nnc2ccccc2c1N,0,13,7,14,0,0,7,0,0,10,0,36,7,25,11,3,6,19,32,0
Cl.Oc1ccc(-c2nc(-c3ccccc3)[nH]c2-c2ccncc2)cc1 [SB-428218],24,0,2,2,0,0,9,29,0,18,15,0,0,5,0,8,0,55,49,2
Cc1ccc(NC(=O)Nc2cccc(Cl)c2)cc1-c1ccc(C(=O)Nc2ccncc2)cc1 [GSK1398468],28,13,0,7,0,0,7,27,0,0,25,5,0,22,0,14,33,6,0,11
O=C(Nc1n[nH]c2cc(-c3cccc(F)c3F)ccc12)C1CC1 [SB-733894],0,12,100,26,19,13,1,7,0,8,13,30,2,0,8,5,22,0,0,30
